Reference: the supplement of paper PMC10127200
Counter-ions that a name gives are not always drawn.

Legend:
Experiment in all cases: Euclidean distance of Cell Painting phenotypic profile (signed KS, 77 features) to DMSO centroid (dimensionless distance); higher = stronger phenotypic change vs DMSO (phenoactivity)
Settings in all cases: 48 h; 5 or 10 uM (library dependent)
786-O = system: 786-O
How it was run: (§1)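 Five cancer lines, together with a healthy fibroblast line, received library compounds for 48 h at a library-dependent 10 or 5 uM and 0.1% DMSO final. Harmony then derived 77 features from confocal 20X images (9 fields/well) of the stained cells, scoring each as a signed Kolmogorov-Smirnov statistic against same-plate vehicle wells. After plate-position correction, correlation weighting and replicate averaging at the top dose, phenoactivity was taken as each profile's Euclidean distance to the median vehicle profile.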

A549 = system: A549
How it was run: as §1

DU145 = system: DU145
How it was run: as §1

FB = system: FB
How it was run: as §1

HEPG2 = system: HEPG2
How it was run: as §1

OVCAR4 = system: OVCAR4
How it was run: as §1

| Structure (SMILES) | Euclidean distance (786-O) | Euclidean distance (A549) | Euclidean distance (DU145) | Euclidean distance (FB) | Euclidean distance (HEPG2) | Euclidean distance (OVCAR4) |
| --- | --- | --- | --- | --- | --- | --- |
| CCC(=O)CCCCC[C@@H]1NC(=O)[C@H]2CCCCN2C(=O)[C@H]([C@@H](C)CC)NC(=O)[C@H](Cc2cn(OC)c3ccccc23)NC1=O [Apicidin] | 3.74 | 3.31 | 1.07 | 2.16 | 1.52 | 1.84 |
| c1ccc2c(c1)Sc1ccccc1N2CC1CN2CCC1CC2 (stereo not given) [Mequitazine] | 2.14 | 1.44 | 1.35 | 2.64 | 2.43 | 1.19 |
| CN1[C@@H]2CC[C@H]1C[C@@H](OC(=O)C(CO)c1ccccc1)C2 (stereo not given in full) [Atropine] | 0.688 | 1.55 | 1.19 | 1 | 2.2 | 1.89 |
| C[C@]12CC[C@@H]3c4ccc(OC(=O)N(CCCl)CCCl)cc4CC[C@H]3[C@@H]1CC[C@@H]2OP(=O)(O)O [Estramustine phosphate sodium] | 1.21 | 0.586 | 0.548 | 0.917 | 0.766 | 0.779 |
| C=CC1CN2CCC1CC2C(O)c1ccnc2ccccc12 (stereo not given) | 1.34 | 0.884 | 1.11 | 0.875 | 0.638 | 1.13 |
| C[C@@H]1CC[C@@]2(OC1)O[C@H]1C[C@H]3[C@@H]4CC=C5C[C@@H](O[C@@H]6O[C@H](CO)[C@@H](O[C@@H]7O[C@@H](C)[C@H](O)[C@@H](O)[C@H]7O)[C@H](O)[C@H]6O[C@@H]6O[C@@H](C)[C@H](O)[C@@H](O)[C@H]6O)CC[C@]5(C)[C@H]4CC[C@]3(C)[C@H]1[C@@H]2C [Dioscin] | 1.76 | 2.54 | 0.921 | 1.29 | 1.15 | 4.63 |
| C[C@]12CC[C@@H](O)C[C@@H]1CC[C@@H]1[C@@H]2CC[C@]2(C)C(=O)CC[C@@H]12 [Androsterone] | 1.51 | 0.773 | 1.2 | 1.28 | 0.665 | 1.07 |
| CC(=O)O[C@H]1C[C@H](O[C@H]2[C@@H](O)C[C@H](O[C@H]3[C@@H](O)C[C@H](O[C@H]4CC[C@@]5(C)[C@H](CC[C@@H]6[C@@H]5C[C@@H](O)[C@]5(C)[C@@H](C7=CC(=O)OC7)CC[C@]65O)C4)O[C@@H]3C)O[C@@H]2C)O[C@H](C)[C@H]1O[C@@H]1O[C@H](CO)[C@@H](O)[C@H](O)[C@H]1O [Lanatoside C] | 6.1 | 5.41 | 7.41 | 3.88 | 2.69 | 6.46 |
| CCC1(c2ccc(N)cc2)CCC(=O)NC1=O (stereo not given) [Aminoglutethimide] | 1.19 | 0.545 | 0.574 | 1.37 | 0.54 | 1.67 |
| COc1cc2c(cc1OC)[C@@]13CCN4CC5=CCO[C@H]6CC(=O)N2[C@H]1[C@H]6[C@H]5C[C@H]43 [Brucine sulfate salt hydrate] | 1.36 | 0.862 | 0.987 | 1.47 | 0.722 | 0.846 |
| CCN(C)C(=O)Oc1cccc([C@H](C)N(C)C)c1 [Rivastigmine Tartrate] | 0.824 | 0.471 | 0.382 | 0.816 | 0.806 | 1.45 |
| CC(C)[C@H](N)C(=O)N1CCC[C@H]1B(O)O [Talabostat (Val-boroPro. PT-100)] | 1.38 | 0.905 | 1.12 | 1.08 | 0.878 | 0.712 |
| CN(C)C(=O)Oc1cc(OC(=O)N(C)C)cc(C(O)CNC(C)(C)C)c1 (stereo not given) [Bambuterol HCl] | 0.701 | 0.719 | 1.13 | 1.12 | 0.521 | 1.48 |
| Cn1cc(C2=C(c3cn(C4CCN(Cc5ccccn5)CC4)c4ccccc34)C(=O)NC2=O)c2ccccc21 | 1.96 | 3.16 | 1.32 | 0.965 | 0.683 | 1.79 |
| N=C(N)NN [Aminoguanidine hydrochloride] | 0.96 | 1.11 | 0.602 | 0.888 | 0.598 | 0.998 |
| CO[C@H]1CC[C@@H](O[C@H]2C[C@H]([C@]3(C)CC[C@]4(C[C@H](O)[C@@H](C)[C@@H]([C@@H](C)/C=C(\C)C(=O)[C@H](C)C[C@H](C)C(=O)O)O4)O3)O[C@]3(O[C@@H]([C@H]4O[C@@](O)(CO)[C@H](C)C[C@@H]4C)C[C@@H]3C)[C@@H]2C)O[C@@H]1C [Nanchangmycin] | 3.94 | 1.41 | 2.28 | 4.66 | 3.85 | 1.11 |
| COc1cc(OC)c(OC)cc1C=O [Asaraldehyde] | 1.25 | 0.833 | 0.776 | 1.31 | 1.73 | 1.06 |
| CC(=O)O[C@H]1CC[C@H]2[C@@H]3CCC4=CC(=O)CCC4=C3C=C[C@]12C [Trenbolone acetate] | 0.864 | 0.493 | 1.04 | 0.72 | 1.19 | 0.778 |
| CC[C@@H]1/C=C/C=C/C[C@H](C)[C@H](O)[C@](C)(O)C(=O)[C@H](C)[C@@H](O)[C@H](C)C(=O)[C@H](C)[C@@H](O)[C@H](C)/C=C/C(=O)O[C@H]2[C@@H](C)[C@@H](CC1)O[C@@]1(CC[C@@H](C)[C@@H](C[C@H](C)O)O1)[C@@H]2C [Oligomycin A] | 1.81 | 2.18 | 1.46 | 0.998 | 3.19 | 1.22 |
| CCN(CC)CCOC(=O)C(O)(c1ccccc1)c1ccccc1 [Benactyzine hydrochloride] | 1.27 | 0.786 | 1.33 | 0.83 | 0.592 | 1.71 |
| CCN(CC)C(=O)c1ccc(C2=CC3(CCNCC3)Oc3cccc(O)c32)cc1 | 0.588 | 1.87 | 0.833 | 0.776 | 1.75 | 0.973 |
| CC(C)(C)[C@]1(O)CC2OC(=O)CC23C(=O)OC2OC(=O)[C@H](O)C231 (stereo not given in full) [Bilobalide] | 1 | 1.09 | 0.515 | 0.78 | 0.996 | 1.47 |
| C/C=C(\C)C(=O)N[C@@H](c1ccccc1)[C@@H](O)C(=O)O[C@H]1C[C@@]2(O)[C@@H](OC(=O)c3ccccc3)[C@@H]3[C@]4(OC(C)=O)CO[C@@H]4C[C@H](O)[C@@]3(C)C(=O)[C@H](OC(C)=O)C(=C1C)C2(C)C [Cephalomannine] | 2.74 | 3.24 | 3.48 | 2.32 | 2.11 | 2.98 |

| Structure (SMILES) | Euclidean distance (786-O) | Euclidean distance (A549) | Euclidean distance (DU145) | Euclidean distance (FB) | Euclidean distance (HEPG2) | Euclidean distance (OVCAR4) |
| --- | --- | --- | --- | --- | --- | --- |
| O=C(O)CNC(=O)c1c(O)c2ccccc2n(Cc2ccccc2)c1=O | 0.98 | 0.849 | 1.14 | 1.06 | 0.682 | 0.719 |
| Cl[TeH]1(Cl)(Cl)OCCO1.N | 1.48 | 1.83 | 2.01 | 1.31 | 1.27 | 2.09 |
| C[C@](O)(COc1ccc(C#N)cc1)C(=O)Nc1ccc(C#N)c(C(F)(F)F)c1 | 1.54 | 1.28 | 0.792 | 1.72 | 1.24 | 1.74 |
| O=C(NCC1CCOCC1)c1cnc(Nc2ccc(Cl)cc2Cl)nc1C(F)(F)F | 0.865 | 1.09 | 1.36 | 3.43 | 1.64 | 3.11 |
| O=C1CC[C@@]2(O)[C@H]3Cc4ccc(O)c5c4[C@@]2(CCN3CC2CC2)[C@H]1O5 [Naltrexone HCl] | 1.26 | 0.818 | 0.868 | 0.982 | 1.84 | 1.99 |
| CN1[C@H]2C[C@H](OC(=O)[C@H](CO)c3ccccc3)C[C@@H]1[C@@H](O)C2 [Anisodamine Hydrobromide] | 0.645 | 0.397 | 2.62 | 1.12 | 0.513 | 0.688 |
| O=c1[nH]c2ccc(Cl)cc2c(N[C@@H]2CN3CCC2CC3)c1-c1nc2ccccc2[nH]1 | 4.06 | 4.17 | 3.75 | 3.55 | 3.51 | 4.86 |
| CC(C)[N+](C)(CCC(C(N)=O)(c1ccccc1)c1ccccc1)C(C)C [Isopropamide Iodide] | 1.26 | 0.953 | 1.08 | 1.25 | 0.717 | 1.23 |
| C=C[C@H]1CN2CC[C@H]1C[C@H]2[C@H](O)c1ccnc2ccccc12 [Cinchonidine] | 1.49 | 0.828 | 1.16 | 1.09 | 0.521 | 1.1 |
| O=C(C[S+]([O-])C(c1ccccc1)c1ccccc1)NO (stereo not given) [Adrafinil] | 1.35 | 0.729 | 0.936 | 0.942 | 0.585 | 1.57 |
| CCCN1C[C@H](CSC)C[C@@H]2c3cccc4[nH]cc(c34)C[C@H]21 [Pergolide mesylate] | 0.662 | 0.713 | 1.01 | 0.92 | 2.27 | 1.02 |
| CC1(C)CC(O)CC(C)(C)N1[O] [Tempol] | 0.822 | 0.85 | 1.18 | 1.49 | 0.827 | 0.934 |
| CCNC(=O)C[C@@H]1N=C(c2ccc(Cl)cc2)c2cc(OC)ccc2-n2c(C)nnc21 | 1.96 | 1.78 | 1.76 | 3.4 | 1.26 | 1.66 |
| C[N+](C)(C)CCCCCCCCCC[N+](C)(C)C [Decamethonium Bromide] | 0.57 | 0.939 | 0.691 | 0.466 | 0.483 | 1.05 |
| C[C@H]1CNCCc2ccc(Cl)cc21 [Lorcaserin HCl] | 1.56 | 0.972 | 1.3 | 0.956 | 1.2 | 0.917 |
| C[C@@H]1[C@H](O)[C@@H](C)/C=C/C=C/CC/C=C/C=C/C=C/C=C/[C@H](O[C@H]2O[C@@H](C)[C@H](O)[C@@H](N)[C@H]2O)C[C@@H]2O[C@](O)(C[C@@H](O)[C@H](O)CC[C@@H](O)C[C@@H](O)C[C@@H](O)CC(=O)O[C@H]1C)C[C@H](O)[C@H]2C(=O)O [Nystatin (Fungicidin)] | 1.05 | 1.12 | 1.4 | 0.85 | 1.2 | 1.06 |
| CC(=O)[C@H]1CC[C@H]2[C@@H]3CC[C@H]4C[C@H](O)CC[C@]4(C)[C@H]3CC[C@]12C [Allopregnanolone] | 0.735 | 0.818 | 1.1 | 1.22 | 0.709 | 1.64 |
| Fc1cc(F)c2c(c1)[C@H]1C=CC[C@H]1C(c1cccnc1)N2 (stereo not given in full) [Golgicide A] | 0.733 | 0.432 | 0.82 | 1.04 | 0.802 | 0.985 |
| COc1ccc(OC)c(C(O)C(C)N)c1 (stereo not given) [Methoxamine HCl] | 0.732 | 0.76 | 1.03 | 1.08 | 0.595 | 1.41 |
| CCNC1(c2cccs2)CCCCC1=O (stereo not given) [Tiletamine Hydrochloride] | 1.22 | 1.39 | 1.26 | 1.39 | 0.678 | 1.75 |
| CC1(C)S[C@@H]2[C@H](N)C(=O)N2[C@H]1C(=O)O [6-Aminopenicillanic acid] | 1.51 | 0.648 | 1.01 | 0.903 | 0.75 | 1.5 |
| C=CCC(C(=O)NC(N)=O)C(C)C (stereo not given) [Apronal] | 1.22 | 0.684 | 1.07 | 0.907 | 0.938 | 1.09 |
